PubChem BioAssay (Tox21)
Inconclusive results are not listed. Active and inactive are the calls of the source. Unless noted, the call rests on the fitted dose curve.

Tests used:
[1] = Nuclear factor erythroid 2-related factor 2/antioxidant responsive element (Nrf2/ARE) small molecule agonists: qHTS cell viability counter screen in human keratinocytes (AID 1919968; active means well fitted curve in the direction sought with a large enough effect in the repeat runs; an effect the other way counts as inactive or inconclusive; further: nearly all actives have a fitted effect of over 55% in size; further: potency means the concentration at half of the fitted maximal effect)
Summary of the method: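 In human HaCaT keratinocytes stably expressing an ARE-driven luciferase, compound exposure lasted 23 h at 37 C under 5% CO2. Viable cells are quantified with a protease-based fluorogenic reagent (CellTiter-Fluor) read 1 h after addition.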

[2] = Nuclear factor erythroid 2-related factor 2/antioxidant responsive element (Nrf2/ARE) small molecule agonists: luciferase reporter gene qHTS assay in human keratinocytes (AID 1919969); further: nearly all actives have a fitted effect of over 35% in size; further: potency means the concentration at half of the fitted maximal effect
[3] = biological target: Gonadotropin-releasing hormone receptor (Homo sapiens) (UniProt P30968); experiment: Human gonadotropin-releasing hormone receptor (GnRHR) small molecule agonists, calcium flux assay in GnRHR-HEK293 cells (AID 1920063); further: nearly all actives have a fitted effect of over 35% in size
Gonadotropin-releasing hormone receptor (Homo sapiens), sequence (P30968 whole entry, looked up): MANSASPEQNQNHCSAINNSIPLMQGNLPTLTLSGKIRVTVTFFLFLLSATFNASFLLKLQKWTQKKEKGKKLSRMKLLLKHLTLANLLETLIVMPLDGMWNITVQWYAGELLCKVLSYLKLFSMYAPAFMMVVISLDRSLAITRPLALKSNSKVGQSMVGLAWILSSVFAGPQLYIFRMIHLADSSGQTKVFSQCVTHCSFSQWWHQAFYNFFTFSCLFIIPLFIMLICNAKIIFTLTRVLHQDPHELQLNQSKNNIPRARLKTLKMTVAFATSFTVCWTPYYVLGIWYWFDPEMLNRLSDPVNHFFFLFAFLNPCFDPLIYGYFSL
Summary of the method: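 Intracellular calcium rise is the read-out: engineered human GnRHR HEK293 cells, dye-loaded, are exposed to DMSO-dissolved compounds and fluorescence at Ex/Em 480/540 is tracked for 3 min.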

[4] = biological target: KiSS-1 receptor (Homo sapiens) (UniProt Q969F8); experiment: Human kisspeptin (KISS1R) small molecule agonists, calcium flux assay in KISS1R-HEK293 cells (AID 1920064; active means well fitted curve in the direction sought with a large enough effect in the repeat runs; an effect the other way counts as inactive or inconclusive)
KiSS-1 receptor (Homo sapiens), sequence (Q969F8 whole entry, looked up): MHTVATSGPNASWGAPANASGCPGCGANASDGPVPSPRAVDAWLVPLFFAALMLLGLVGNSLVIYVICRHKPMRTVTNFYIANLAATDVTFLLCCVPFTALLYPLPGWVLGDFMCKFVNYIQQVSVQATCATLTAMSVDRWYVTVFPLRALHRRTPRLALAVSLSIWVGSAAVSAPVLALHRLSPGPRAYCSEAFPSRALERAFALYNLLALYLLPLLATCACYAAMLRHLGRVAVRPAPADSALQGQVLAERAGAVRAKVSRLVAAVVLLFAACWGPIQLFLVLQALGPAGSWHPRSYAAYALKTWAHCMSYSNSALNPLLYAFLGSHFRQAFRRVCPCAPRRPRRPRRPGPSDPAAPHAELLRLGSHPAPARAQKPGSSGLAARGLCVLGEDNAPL
Summary of the method: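 Concentration-response testing used 15 concentrations in triplicate on human KISS1R-expressing HEK293 cells. Calcium-dependent fluorescence (Ex/Em 480/540) was followed kinetically for 3 min after compound transfer.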

[5] = G protein-coupled receptor (GPCR) small molecule agonists, calcium flux assay: HEK293 wild type cell line counter screen (AID 1920065)
Summary of the method: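 Fluorescence intensity signals activation. After overnight (18 h) culture and a 1 h calcium dye load at 37 C, compounds are added by pin tool and the plate read at 480/540 nm for 3 min in 1 s steps.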

[6] = p53 small molecule agonists, cell-based qHTS assay with human liver microsomes (AID 1963577);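 further: p53 response element beta-lactamase reporter cells with liver microsomes plus NADPH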
Summary of the method: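 Compounds act here after metabolic activation: human liver microsomes and NADPH, both at 0.5 mg/mL final, were co-added to p53RE-bla cells. Incubation ran 16 h at 37 C, followed by LiveBLAzer detection.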

[7] = p53 small molecule agonists, cell-based qHTS assay with rat liver microsomes (AID 1963578)
Summary of the method: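 Read-out is beta-lactamase reporter fluorescence (LiveBLAzer, 2 h, room temperature, dark) in p53RE-bla cells treated 16 h at 37 C with compound, rat liver microsomes and NADPH, both 0.5 mg/mL final.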

[8] = p53 small molecule agonists, cell-based qHTS assay with rat liver microsomes: qHTS cell viability counter screen (AID 1963580); further: nearly all actives have a fitted effect of over 45% in size
Summary of the method: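 Cytotoxicity counter screen: intracellular ATP read by CellTiter-Glo luminescence in the p53 reporter wells. HCT-116 p53RE-bla cells were treated for 16 h at 37 C alongside rat liver microsomes and NADPH, each 0.5 mg/mL final.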

[9] = p53 small molecule agonists, cell-based qHTS assay: qHTS cell viability counter screen (AID 1963581); further: nearly all actives have a fitted effect of over 45% in size
Summary of the method: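 Luminescence from CellTiter-Glo, reflecting ATP content, serves as the cytotoxicity measure; it is taken after the 2 h reporter substrate step in HCT-116 p53RE-bla cells dosed for 16 h at 37 C.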

[10] = biological target: 5-hydroxytryptamine receptor 2A (Homo sapiens) (UniProt P28223); experiment: 5-hydroxytryptamine receptor 2A (HTR2A) small molecule antagonists, cell-based qHTS assay (AID 1963586); further: nearly all actives have a fitted effect of over 45% in size; further: potency means the concentration at half of the fitted maximal effect
5-hydroxytryptamine receptor 2A (Homo sapiens), sequence (P28223 whole entry, looked up): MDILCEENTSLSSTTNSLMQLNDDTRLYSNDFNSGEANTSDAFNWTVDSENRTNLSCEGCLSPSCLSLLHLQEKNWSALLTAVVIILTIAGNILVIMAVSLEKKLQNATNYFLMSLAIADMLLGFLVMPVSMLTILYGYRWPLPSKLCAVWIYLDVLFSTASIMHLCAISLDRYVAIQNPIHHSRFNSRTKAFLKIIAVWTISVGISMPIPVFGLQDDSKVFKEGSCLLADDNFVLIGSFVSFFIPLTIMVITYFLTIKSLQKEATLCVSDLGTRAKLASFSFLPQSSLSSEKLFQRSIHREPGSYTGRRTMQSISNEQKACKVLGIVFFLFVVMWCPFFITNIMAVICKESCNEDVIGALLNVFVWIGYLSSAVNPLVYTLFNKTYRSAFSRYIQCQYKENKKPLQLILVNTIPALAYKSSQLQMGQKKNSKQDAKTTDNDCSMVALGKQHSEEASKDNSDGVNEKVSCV
Summary of the method: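 CHO cells stably expressing human HTR2A were plated for 18 h at 37 C, then loaded with calcium dye for 1 h. Compounds were preincubated 5 min at room temperature before DOI (4 nM solution) was added. Kinetic fluorescence was read for 3 min.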

[11] = biological target: 5-hydroxytryptamine receptor 2A (Homo sapiens) (UniProt P28223); experiment: 5-hydroxytryptamine receptor 2A (HTR2A) small molecule agonists, cell-based qHTS assay (AID 1963587); further: nearly all actives have a fitted effect of over 30% in size
Summary of the method: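 Kinetic calcium-flux fluorescence (2 min, 1 sec intervals) after compound addition in agonist mode. HTR2A-CHO cells were cultured 18 h, then dye-loaded 1 h at 37 C.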

[12] = biological target: Muscarinic acetylcholine receptor M1 (Homo sapiens) (UniProt P11229); experiment: Cholinergic receptor muscarinic 1 (CHRM1) small molecule antagonists, cell-based qHTS assay (AID 1963588); further: nearly all actives have a fitted effect of over 40% in size
Muscarinic acetylcholine receptor M1 (Homo sapiens), sequence (P11229 whole entry, looked up): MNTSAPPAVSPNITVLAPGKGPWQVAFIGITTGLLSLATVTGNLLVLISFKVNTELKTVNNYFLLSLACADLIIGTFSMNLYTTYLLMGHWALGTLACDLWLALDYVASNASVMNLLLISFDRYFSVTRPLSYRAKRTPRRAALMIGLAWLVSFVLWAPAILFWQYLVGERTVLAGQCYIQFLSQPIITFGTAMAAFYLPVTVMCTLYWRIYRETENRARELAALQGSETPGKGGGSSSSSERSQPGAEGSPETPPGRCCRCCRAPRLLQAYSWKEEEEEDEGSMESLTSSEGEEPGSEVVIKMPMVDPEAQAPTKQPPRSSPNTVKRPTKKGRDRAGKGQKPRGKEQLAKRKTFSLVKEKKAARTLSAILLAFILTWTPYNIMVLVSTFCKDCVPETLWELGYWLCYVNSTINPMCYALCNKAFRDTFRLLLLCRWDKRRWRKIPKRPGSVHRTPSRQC
Summary of the method: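 Compounds were tested at 15 concentrations in three independent runs. Dye-loaded CHRM1-CHO cells were exposed 5 min at room temperature before stimulation by acetylcholine added at 50nM. Intracellular calcium was read kinetically on FDSS for 3 min.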

[13] = biological target: Muscarinic acetylcholine receptor M1 (Homo sapiens) (UniProt P11229); experiment: Cholinergic receptor muscarinic 1 (CHRM1) small molecule agonists, cell-based qHTS assay (AID 1963589); further: nearly all actives have a fitted effect of over 35% in size
Summary of the method: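 Fluorescent calcium dye reports M1 activation in stably transfected CHO cells. Compounds, 15 concentrations, added after 1 h dye loading at 37 C; kinetic reading at 1 sec intervals.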

[14] = cAMP Responsive Elements (CRE) small molecule agonists, cell-based qHTS assay (AID 1963590)
Summary of the method: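 Compound exposure lasted 3 h at 37 C/5% CO2 in CRE-bla HEK 293T cells grown in assay medium with 10% dialyzed FBS and 25 mM HEPES. Reporter signal came from LiveBLAzer B/G FRET substrate, 2 h, room temperature.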

[15] = cAMP Responsive Elements (CRE) small molecule antagonists, cell-based qHTS assay (AID 1963591; active means well fitted inhibition curve with a large enough effect in the signal ratio in the repeat runs, not every such curve was filed as active; the % refers to the signal ratio)
Summary of the method: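 Stimulation used NKH477 at a final 0.25 uM for 3 h in compound-treated CRE-bla HEK293T cells, seeded 18 h beforehand. Reporter activity was measured with LiveBLAzer B/G FRET substrate after 2 h at room temperature.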

[16] = biological target: Beta-2 adrenergic receptor (Homo sapiens) (UniProt P07550); experiment: Adrenergic beta2 receptor (ADRB2) small molecule agonists, cell-based qHTS assay (AID 1963593);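 further: CHO cells stably overexpressing human ADRB2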
Beta-2 adrenergic receptor (Homo sapiens), sequence (P07550 whole entry, looked up): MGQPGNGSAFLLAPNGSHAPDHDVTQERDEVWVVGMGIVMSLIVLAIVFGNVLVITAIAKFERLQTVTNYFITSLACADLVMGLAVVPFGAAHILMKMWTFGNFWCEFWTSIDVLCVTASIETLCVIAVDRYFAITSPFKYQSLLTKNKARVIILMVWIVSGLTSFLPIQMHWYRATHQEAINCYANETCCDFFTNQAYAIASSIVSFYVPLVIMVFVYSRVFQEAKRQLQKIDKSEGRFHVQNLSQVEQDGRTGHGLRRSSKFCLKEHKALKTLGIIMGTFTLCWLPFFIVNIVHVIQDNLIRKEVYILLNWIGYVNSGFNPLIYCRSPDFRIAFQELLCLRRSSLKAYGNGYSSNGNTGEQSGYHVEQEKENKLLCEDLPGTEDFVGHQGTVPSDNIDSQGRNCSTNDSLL
Summary of the method: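 CHO cells stably over-expressing ADRB2 were plated overnight at 37C, then dosed with compounds plus a stimulation mix containing 100uM IBMX and 25uM Ro-20-1724 for 0.5hr at room temperature. cAMP was measured by HTRF competition, 1hr.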

[17] = biological target: D(2) dopamine receptor (Homo sapiens) (UniProt P14416); experiment: Dopamine D2 receptor (DRD2) small molecule antagonists, cell-based qHTS assay (AID 1963595; active means well fitted inhibition curve with a large enough effect in the signal ratio in the repeat runs, with a control signal flat; the % refers to the signal ratio)
D(2) dopamine receptor (Homo sapiens), sequence (P14416 whole entry, looked up): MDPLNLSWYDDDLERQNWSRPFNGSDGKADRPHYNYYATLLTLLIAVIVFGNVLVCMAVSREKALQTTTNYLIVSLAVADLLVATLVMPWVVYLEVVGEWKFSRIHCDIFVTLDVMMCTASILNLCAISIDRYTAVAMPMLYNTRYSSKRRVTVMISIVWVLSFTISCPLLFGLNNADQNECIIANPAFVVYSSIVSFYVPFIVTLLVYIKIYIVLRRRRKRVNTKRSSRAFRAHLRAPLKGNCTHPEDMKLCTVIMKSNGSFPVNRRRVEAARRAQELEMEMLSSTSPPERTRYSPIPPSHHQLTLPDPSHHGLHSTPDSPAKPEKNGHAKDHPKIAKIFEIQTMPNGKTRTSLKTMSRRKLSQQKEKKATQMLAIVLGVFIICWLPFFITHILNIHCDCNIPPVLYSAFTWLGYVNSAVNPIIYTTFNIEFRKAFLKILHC
Summary of the method: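 In this cell-based antagonist screen, compounds act for 10 min at room temperature before a 30 min challenge with 12 nM quinpirole and 200 nM NKH477. cAMP is quantified by HTRF competition in DRD2-HEK293 cells containing 0.1 mM Ro20-1724.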

[18] = biological target: Beta-2 adrenergic receptor (Homo sapiens) (UniProt P07550); experiment: Adrenergic beta2 receptor (ADRB2) small molecule antagonists, cell-based qHTS assay (AID 1963592); further: series mostly up to about 92 µM; nearly all actives have a fitted effect of over 50% in size
Summary of the method: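 Assay format: CHO-ADRB2 cells, 18-20hr seeding at 37C/5% CO2, then compound plus 1nM isoproterenol agonist mix for 0.5hr RT. Homogeneous time-resolved fluorescence cAMP detection after 1hr, expressed as 665/615 nm ratio.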

[19] = biological target: D(2) dopamine receptor (Homo sapiens) (UniProt P14416); experiment: Dopamine D2 receptor (DRD2) small molecule agonists, cell-based qHTS assay (AID 1963594); further: nearly all actives have a fitted effect of over 35% in size; further: potency means the concentration at half of the fitted maximal effect
Summary of the method: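 cAMP accumulation in DRD2-HEK293 cells measured by HTRF after 1 h detection; compounds added 10 min before NKH477 (200nM […]) forskolin-analogue stimulation, 30 min at room temperature, with Ro20-1724 present at 0.1 mM final.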

[20] = p53 small molecule agonists, cell-based qHTS assay (AID 1963582; active means well fitted activation curve with a large enough effect in the signal ratio in the repeat runs, not every such curve was filed as active; the % refers to the signal ratio)
Summary of the method: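 After plating, p53RE-bla cells sat 5 h in the incubator; compounds or DMSO vehicle were pinned in; a 16 h incubation at 37 C followed; FRET substrate was added and, 2 h later at RT, fluorescence was measured.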

Measured: Potency

COc1cc(O)cc(O)c1
not listed: [18] | [19] | [20]
inactive: all other assays above

O=C(O)c1cc(O)c2ccccc2c1O
active: [1] 6.11 µM | [2] 1.72 µM
not listed: [9] | [14] | [16] | [17] | [20]
inactive: all other assays above

C=CCN1CCc2nc(N)sc2CC1
active: [10] 4.1 µM | [19] 0.119 µM
not listed: [9] | [11]
inactive: all other assays above

c1ccc(CNCCNCc2ccccc2)cc1
not listed: [15] | [16] | [20]
inactive: all other assays above

COc1cnc(NS(=O)(=O)c2ccc(N)cc2)nc1
not listed: [9]
inactive: all other assays above

C/C=C\C/C=C/CCCCCCCCOC(C)=O
active: [2] 68.6 µM
not listed: [9] | [14] | [15] | [20]
inactive: all other assays above

Cc1cc2c(s1)Nc1ccccc1N=C2N1CCN(C)CC1
inactive: [1] | [2] | [3] | [4] | [5] | [6] | [7] | [8] | [20] | [14] | [15]

O=S(=O)(O)c1ccc(N=Nc2c(O)ccc3ccccc23)cc1
active: [1] 61.1 µM
not listed: [9] | [14] | [15] | [16] | [17] | [20]
inactive: all other assays above

O=C(O)c1cccc(Oc2ccccc2)c1
not listed: [9] | [14] | [15]
inactive: all other assays above

O=C(/C=C/c1ccccc1)OC/C=C/c1ccccc1
not listed: [9] | [13] | [16] | [17]
inactive: all other assays above

CC(C(=O)O)c1ccc2c(c1)CC(=O)c1ccccc1S2 (configuration not stated)
not listed: [14] | [16] | [18] | [19] | [20]
inactive: all other assays above

CC(C)(c1cc(Br)c(OCCO)c(Br)c1)c1cc(Br)c(OCCO)c(Br)c1
active: [1] 37.7 µM
not listed: [9] | [14] | [15] | [16] | [20]
inactive: all other assays above

CC(C)NCC(O)c1ccc(NS(C)(=O)=O)cc1 (configuration not stated)
not listed: [9] | [10] | [11] | [12] | [13] | [16] | [18]
inactive: all other assays above

Cc1ccc2nc(N)[nH]c(=O)c2c1Sc1ccncc1
not listed: [20]
inactive: all other assays above

CC(C)(C)C1CCC(=O)CC1
active: [2] 68.6 µM
not listed: [9] | [11] | [14] | [15] | [16] | [20]
inactive: all other assays above

Nc1c(CC(=O)O)cccc1C(=O)c1ccc(Br)cc1
inactive: [1] | [2] | [3] | [4] | [5] | [6] | [7] | [8] | [18] | [19] | [17]

CCCCCCCC[Si](OCC)(OCC)OCC
not listed: [7] | [16]
inactive: all other assays above

Cc1ccc(OC(=O)c2ccccc2O)cc1
not listed: [7] | [12] | [14] | [15]
inactive: all other assays above

O=C(O)CNC(=O)c1ccc([N+](=O)[O-])cc1
not listed: [7] | [16]
inactive: all other assays above

Cc1ccc2sc3cccc(C)c3c2c1
not listed: [7] | [16]
inactive: all other assays above

c1ccc(CN(CC2=NCCN2)c2ccccc2)cc1
not listed: [7] | [10] | [12] | [16] | [18]
inactive: all other assays above
